{
  "source": "PubChem BioAssay (NCI)",
  "note": "“And” between values parts separate entries of the source, which are not always exact repeats. Equal entries are not always repeated. About 83,000 compounds went through this panel and 20% of them were active in at least one assay; those are over-represented in the sample as a whole.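 Compound tested at a single concentration for 48 hours in 96-well plates; a percent growth value below 10 was scored as active.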 The source made the active and inactive calls.",
  "data": [
    {"tested_on": "HL-60(TB) leukemia", "experiment": "NCI-60 one-dose screen, 48 h (100 = growth as untreated, 0 = no growth, -100 = all killed)", "settings": "10 µM unless noted", "values": [
      {"molecule": "CC(C)NCC(O)c1ccc(O)c(O)c1", "note": "(stereo not given)", "growth": "85.3% (inactive) and 82.1% (inactive) and 95.3% (inactive)"},
      {"molecule": "CC(C)(C)OC(=O)N1CCc2c(sc3ncnc(N/N=C/c4cccc(Br)c4)c23)C1", "growth": "71.8% (inactive)"},
      {"molecule": "CC(O)c1nc2c(c(=O)n(C)c(=O)n2C)n1C", "note": "(stereo not given)", "growth": "100% (inactive)"},
      {"molecule": "CN1CCN(c2ccc3nc(-c4c(N)c5c(F)cccc5[nH]c4=O)[nH]c3c2)CC1", "growth": "12.9% (inactive) and 3.6% (active)"},
      {"molecule": "CCCCCCCC/C=C/CCCCCCCC1=NC(C)(C)CN1C(C)(C)CO", "growth": "-59.8% (active)"},
      {"molecule": "COC(=O)[C@]12CC[C@@H](C)[C@H](C)[C@@H]1C1=CC[C@@H]3[C@@]4(C)C(c5cnco5)=C[C@@](C)(CO)C4=CC[C@@]3(C)[C@]1(C)CC2", "growth": "21.9% (inactive)"},
      {"molecule": "Cc1ccc(NC(=O)CN2CCOCC2)cc1Cl", "growth": "74.2% (inactive)"},
      {"molecule": "O=C(/C=C/c1ccccc1)c1cccc(O)c1", "growth": "72.1% (inactive)"},
      {"molecule": "CCCCCCCCCCCCCC(=O)Oc1ccc[nH]c1=O", "growth": "97.1% (inactive)"},
      {"molecule": "COc1ccc(C2C=C(c3ccc(Cl)c(Cl)c3)N=C3SC(C)=CN32)cc1OC", "note": "(stereo not given)", "growth": "63.3% (inactive)"},
      {"molecule": "CC(C)CCN(CCCNc1c2c(nc3ccccc13)CCCC2)CCC(C)C", "growth": "102% (inactive)"},
      {"molecule": "N#CSCC(=O)c1ccc(Cl)cc1", "growth": "73.4% (inactive)"},
      {"molecule": "O=C(Cn1cc(CN2CCCCCC2)nn1)Nc1ccc2c(ccn2Cc2ccccc2)c1", "growth": "92.2% (inactive)"},
      {"molecule": "CCOC(=O)c1cnc2c(OC)ccc(OC)c2c1Cl", "growth": "127% (inactive)"},
      {"molecule": "CS(=O)(=O)c1ccc(-c2cc(-c3nnc(SCC(=O)Nc4ccc(C(=O)/C=C/c5ccc(Cl)cc5)cc4)n3-c3ccccc3)c3ccccc3n2)cc1", "growth": "98.9% (inactive)"}
    ]}
  ]
}
